Test results as given in ChEMBL document CHEMBL1157539, “Thousands of chemical starting points for antimalarial lead identification” (Nature, 2010).

tested on: Plasmodium falciparum; assay: GSK_TCMDC: Inhibition of Plasmodium falciparum Dd2 in whole red blood cells, using parasite LDH activity as an index of growth. Test compounds present at 2uM; type: functional

Compound	Inhibition
O=C(NCCN1CCCCC1)N1CCCN(c2ncnc3cc(-c4ccccc4)sc23)CC1.O=C(O)C(F)(F)F	80%
CC1(C)N=C(N)N=C(N)C1c1ccc(Cl)cc1.Cl (configuration not stated)	0%
Nc1ncc(OC2CCCCC2)c(N)n1	0%
CO/C(=C\C=C\c1cc2cc(Cl)c(Cl)cc2[nH]1)C(=O)NCCCN1CC(C)N(C)CC1C (configuration not stated)	73%
CCOc1ccc(-c2nonc2NC(=O)CC(C)C)cc1OCC	37%
COc1ccc2nccc([C@@H](O)CN3CCC(NCc4cc5c(cc4F)SCC(=O)N5)CC3)c2n1	27%
COc1ccc(N2C(N)=NC(N)=NC2(C)C)cc1OC.Cl	0%
CCOC(=O)c1c(CCc2ccc(C(F)(F)F)cc2)nc2c(c1-c1ccc(C(=O)N[C@@H](C)c3ccncc3)cc1)C(=O)N1CCC[C@@H]21	68%
COc1ccc(NC(=O)[C@H](CC(C)C)Nc2cc(C)nc(NCc3cccc(C)c3)n2)cc1.O=C(O)C(F)(F)F	90%
Cc1cccc(N2CCN(C3CCC(NC(=O)c4cc5ccccc5[nH]4)CC3)CC2)c1C (configuration not stated)	21%
Cc1cc(-c2ccc(O)c(CNC3CCCCC3)c2)cnc1N	100%
CCOC(=O)COc1cccc(CNc2ccc3nc(N)nc(N)c3c2)c1	99%
Cc1[nH]c(C)c(-c2ccc(OCc3ccc(OC(F)(F)F)cc3)nc2)c(=O)c1Br	97%
O=C(Nc1ccc(I)cc1)N1CCc2sccc2C1CN1CCCCC1 (configuration not stated)	0%
CN1CCCC1CCNCc1cccc(-c2cnc(N(C)C3CCCCC3)nc2)c1 (configuration not stated)	95%
N#Cc1ccc(-c2ccc(C(=O)NCCCCN3CCC(c4ccc5c(c4OCc4ccncc4)CCCC5)CC3)cc2)cc1	57%
Cc1cccc2nc(-c3ccc(-c4ccc(NC(=O)C(C)CN5CCN(C)CC5)cc4)s3)[nH]c12 (configuration not stated)	99%
O=C(NCC1CCN(CCN2CCc3ccc4c(c3C2)OCO4)CC1)c1ccc(-c2ccc(C(F)(F)F)cc2)cc1	34%
O=C(/C=C/c1ccc(Cl)c(Cl)c1)NCC(CCCN1CCC(c2c[nH]c3ccccc23)CC1)c1ccccc1 (configuration not stated)	46%

Compound	Inhibition
CCOC(=O)c1ccc(NC(=O)N[C@@H](Cc2ccccc2)C(=O)NC2CCN(Cc3ccc(OCCCN(C)C)cc3)C2)cc1 (some centres not stated)	8%
COc1ccc2nccc([C@@H](O)CN3CCC(NCCOc4ccccc4C#N)CC3)c2c1.O=C(O)C(=O)O	99%
CCCC(CNCc1ccccc1)CNc1cc(=O)c2ccccc2[nH]1 (configuration not stated)	21%
CC(Cc1ccc(OCCN2CCN(c3ccccc3)CC2)cc1)NCC(O)c1cccc(Cl)c1F.Cl (configuration not stated)	56%
Fc1cccc(COc2ccc(Nc3ncnc4sc(C#CCNC5CCC5)cc34)cc2Cl)c1	73%
O=C(NC1CCCCC1)N(Cc1ccc(-c2ccc(CNCc3ccc4c(c3)OCO4)cc2)cc1)C1CCN(Cc2ccccc2)CC1.O=C(O)C(F)(F)F	72%
N#Cc1ccc(N/C(=N\c2cccc(Cl)c2Cl)NCc2ccc(Cl)cc2Cl)c(O)c1	75%
Cl.c1ccc2nc(NCCCCCCCCNc3ccc4ccccc4n3)ccc2c1	37%
CCOc1cc(C)ccc1C1CCN(CCCCNC(=O)c2ccc(-c3ccc(Cl)cn3)cc2)CC1.Cl	8%
CCNc1cc(C(=O)N[C@@H](Cc2ccccc2)[C@H](O)CNC(CC)c2cccc(Cl)c2)cc(N2CCCC2=O)c1.Cl (some centres not stated)	99%
O=C(N[C@@H](Cc1ccccc1)[C@H](O)CNC1CCOCC1)c1cc(C2CCCC2)cc(N2CCCCS2(=O)=O)c1.O=CO	98%
NCc1ccc(CNCc2cccc(-c3ccc(-c4nc5ccccc5[nH]4)cc3)c2)cc1.O=C(O)C(F)(F)F	58%
Cc1cccc(S(=O)(=O)Nc2cccc(CCN3CCC(N4CCCCC4)CC3)c2)c1	13%
Cc1cccc2nc(-c3ccc(-c4cccc(CN5CCN(CCN6CCOCC6)CC5)c4)s3)[nH]c12.O=C(O)C(F)(F)F	83%
CN1CCN(Cc2cccc(Nc3nccc(Nc4ccc(Oc5ccccc5)cc4)n3)c2)CC1	80%
COc1ccccc1C1CCN(C2CCC(NC(=O)c3cc4cc(C(C)C)ccc4[nH]3)CC2)CC1 (configuration not stated)	98%
COc1ccc(Cl)cc1S(=O)(=O)Nc1cccc(CCN2CCC(N3CCCCC3)CC2)c1	9%
CCc1ccc(-n2c(=O)c3cccnc3n2CC(=O)NC2CCCC2)cc1	27%
